PubChem BioAssay (NCATS)
Records with an inconclusive call do not appear. The source made the active and inactive calls. Calls come from the whole dose curve; as a rule, active = well fitted activation curve with a large enough effect in the main read-out, with a control signal flat (not every such curve was filed as active); inconclusive = small, poorly fitted or top-dose-only effect, or effect the other way, or a change in a side signal; inactive = flat fitted curve, though single readings scatter. Residues, ends and D or L forms follow the SMILES beside them.

target: 3',5'-cyclic-AMP phosphodiesterase 4B (Homo sapiens) (UniProt Q07343); assay: qHTS Assay for Inhibitors of PDE-IV (AID 607); settings: HEK293 ACTOne CNG channel cells, membrane potential fluorescence; series mostly up to 22.9 µM; activation (PDE inhibition): at the top concentration; note: % of control where 0% means no effect
Sequence (Q07343 whole entry, looked up): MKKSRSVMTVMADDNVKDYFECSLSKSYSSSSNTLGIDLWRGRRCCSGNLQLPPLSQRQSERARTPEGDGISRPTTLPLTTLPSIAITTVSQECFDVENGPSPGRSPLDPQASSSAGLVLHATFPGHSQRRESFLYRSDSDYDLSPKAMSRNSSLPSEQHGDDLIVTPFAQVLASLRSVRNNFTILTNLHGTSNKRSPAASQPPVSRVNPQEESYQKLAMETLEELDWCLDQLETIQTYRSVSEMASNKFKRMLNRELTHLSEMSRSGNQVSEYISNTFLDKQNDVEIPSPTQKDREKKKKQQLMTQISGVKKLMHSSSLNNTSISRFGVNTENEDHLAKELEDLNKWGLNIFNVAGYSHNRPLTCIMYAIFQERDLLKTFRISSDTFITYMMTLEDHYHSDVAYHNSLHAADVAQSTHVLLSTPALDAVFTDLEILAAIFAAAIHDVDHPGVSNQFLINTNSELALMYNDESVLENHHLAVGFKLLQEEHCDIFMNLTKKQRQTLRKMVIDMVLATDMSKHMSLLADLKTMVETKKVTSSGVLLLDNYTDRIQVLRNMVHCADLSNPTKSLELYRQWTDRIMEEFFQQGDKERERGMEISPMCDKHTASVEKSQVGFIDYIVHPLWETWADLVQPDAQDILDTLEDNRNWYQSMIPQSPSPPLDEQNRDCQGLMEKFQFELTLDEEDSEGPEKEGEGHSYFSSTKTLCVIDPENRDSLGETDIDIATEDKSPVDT
Description: NIH Chemical Genomics Center [NCGC]
NIH Molecular Libraries Screening Centers Network [MLSCN]
The cyclic nucleotide phosphodiesterases (PDEs) are proteins that catalyze hydrolysis of 3', 5'-cyclic nucleotides, such as cyclic adenosine monophosphate (cAMP) and cyclic guanosine monophosphate (cGMP), to their corresponding 5'-nucleotide monophosphates. These enzymes play an important role in controlling cellular concentrations of cyclic nucleotides and have a central role in a variety of intracellular signaling events. cAMP PDEs are emerging as a promising class of drug targets in asthma and cardiovascular disease therapeutic areas.
There are no commercially available cell-based screening assays for PDE inhibitors: currently biochemical assays are done using pure substrates (cAMP or cGMP) and purified recombinant PDE enzymes. As with other biochemical screens on intracellular targets, false positives and false negatives may result from issues involving cell membrane permeability, cellular metabolism, and the like.
Here we report the development of a cell-based screening assay for cAMP phosphodiesterase (PDE) inhibitors. The assay is based on the BD ACTOne# technology (BD Biosciences) which utilizes a modified cyclic nucleotide-gated channel (CNG) to monitor intracellular cAMP changes in live cells. The CNG channel is localized on the plasma membrane, and opens when the intracellular cAMP level increases, resulting in ion flux and cell membrane depolarization. The influx of cations through the CNG channel can be quantified using membrane potential (MP) dyes. We modified the BD ACTOne technology to allow the detection of PDE inhibitors, and performed an inhibitor screen for PDE-IV, which is expressed endogenously in HEK293 cells. We optimized this assay in homogeneous 1536-well plate assay format for high throughput screening.
NCGC Assay Protocol Summary:
The medium contained 10% FBS (Invitrogen), 2 mM L-glutamine, and 250 ug/ml G418 (Cellgro) and 1 ug/ml puromycin (Clontech). ACTOneTM parental cells (BD Biosciences) were maintained in the same medium without puromycin.
The activity of the CNG channel was measured by BD ACTOneTM membrane potential dye kit (BD Biosciences). Forskolin, a positive control for cAMP activation and RO 20-1724, a PDE inhibitor, were both purchased from Sigma and solublized in DMSO.
Sequence,Parameter,Value,Description
1,Reagent,3 uL,1000 cells/well 1536 TC treated Black plate
3,Compound,0.5 uL,Kalypsys dispense RO 20-1724 100 uM final [A]
4,Reagent,3 uL,BD membrane potential dye
6,Compound,23 nL,Final concentration was 0.7nM to 22.9uM
8,Detector,EX 535 / EM 590 [B],Envision
Footnotes: [A] The stock 2 mM RO 20-1724 PDE inhibitor was made in 10 % DMSO. Parental cell line received 10 uM forskolin + 100 uM RO. [B] Envsion settings: Bottom Excitation 535/20 nm top emission 590/20, gain of 150 and 5 flashes per well.
Keywords: PDE, PDE-IV, cytotoxicity, flourescence, MLSMR, MLSCN, NIH Roadmap, qHTS, NCGC

SMILES | activation (PDE inhibition) | Potency
CC(N)=NCCC[C@H](N)C(=O)O | 5.16% (inactive) | –
CC(C)=CCC/C(C)=C/CC/C(C)=C/CSc1ccccc1C(=O)O | -4.19% (inactive) | –
C1=C(CN2CCOCC2)COc2c1cccc2OC[C@@H]1CNCCO1 | -29.6% (inactive) | –
NS(=O)(=O)c1cc2c(cc1Cl)N[C@@H]([C@@H]1C[C@@H]3C=C[C@H]1C3)NS2(=O)=O | – | inactive
C[C@H](C[C@H](N)C(=O)O)C(=O)O | -16.6% (inactive) | –
NC1(C(=O)O)CCC1 | 18.9% (inactive) | –
O=C1c2ccccc2CC[C@H]1CNCCc1ccc(O)cc1 | 0.4% (inactive) | –
CN(C)C/C=C(\c1ccc(Br)cc1)c1cccnc1 | – | inactive
NCCC(=O)O | 9.08% (inactive) | –
CC(N)=NCCCC[C@H](N)C(=O)O | 2.51% (inactive) | –
CCCCCCCCCCCCC/C=C\[C@@H](O)[C@H](CO)NC(C)=O | 11% (inactive) | –
N[C@]1(C(=O)O)CCc2cc(P(=O)(O)O)ccc21 | 8.22% (inactive) | –
O=C1N=C(O)CN1/N=C\c1ccc(-c2ccc([N+](=O)[O-])cc2)o1 | – | inactive
CC(=O)NCC(=O)N[C@H](CCC(=O)O)C(=O)O (HELM PEPTIDE1{[ac].G.[dE]}$$$$V2.0) | 10.7% (inactive) | –
S=C(S)O[C@@H]1C[C@@H]2C[C@H]1[C@@H]1CCC[C@H]21 | – | inactive
NCCOB(c1ccccc1)c1ccccc1 | 11% (inactive) | –
CC(C)[N+]1(C)[C@@H]2CC[C@H]1CC(OC(=O)[C@@H](CO)c1ccccc1)C2 (stereo not given in full) | – | inactive
COc1ccc2[nH]c(-c3ccccc3)c(CCNC(C)=O)c2c1 | -18% (inactive) | –
N[C@H](C(=O)O)[C@@H]1C[C@@H]1C(=O)O | – | inactive
COC(=O)[C@@H]1[C@@H]2C[C@H]3c4[nH]c5ccccc5c4CCN3C[C@@H]2CC[C@@H]1O | – | inactive

SMILES | activation (PDE inhibition) | Potency
COc1ccc(C(OCCN2CCC[C@@H](C(=O)O)C2)(c2ccc(OC)cc2)c2ccc(OC)cc2)cc1 | 11.6% (inactive) | –
CCCCCCCCCCCCCCCC(=O)C(F)(F)F | -2.89% (inactive) | –
CC(C)NC[C@@H](O)COc1ccc(COCCOC(C)C)cc1 | – | inactive
CCNCCCNCCCCNCCCNCC | -3.33% (inactive) | –
CCC(C)(C)N=C(NC#N)Nc1cccnc1 | 14.2% (inactive) | –
COc1ccccc1NC(=O)Nc1nc(-c2cccnc2)nc2ccccc12 | 15% (inactive) | –
CC(C)Oc1ccc2c(=O)c3cc(C(=O)O)ccc3oc2c1 | 18.6% (inactive) | –
Cc1o[nH]c(=O)c1CC[C@H](N)C(=O)O | -3.16% (inactive) | –
Cc1ncc2c(c1O)COP(=O)(O)OC2 | 2.61% (inactive) | –
N[C@H](C(=O)O)c1ccc(C(=O)O)c(O)c1 | -6.53% (inactive) | –
COc1ccc(/C=C\C(=O)Nc2ccccc2C(=O)O)cc1OC | – | inactive
N[C@H](Cc1ccc(Cl)cc1)C(=O)O | – | inactive
NCCC[C@@H](N)C(=O)O | 1.4% (inactive) | –
C[C@H](NC[C@H](O)CP(=O)(O)Cc1ccccc1)c1ccc(Cl)c(Cl)c1 | 5.84% (inactive) | –
Cn1cnc2c(NC3CCCC3)ncnc21 | 9.81% (inactive) | –
COc1ccc2c3c1O[C@H]1C[C@H](O)C=C[C@@]31CCN(C)C2 | -19.7% (inactive) | –
CC(=O)O[C@H]1C[C@H]2CC[C@@H]3[C@H]4C[C@@H]([N+]5(C)CCCCC5)[C@@H](OC(C)=O)[C@]4(C)CC[C@@H]3[C@@]2(C)C[C@@H]1[N+]1(C)CCCCC1 | -14.7% (inactive) | –
COc1cc(-c2ccc(N=Nc3ccc4c(S(=O)(=O)O)cc(S(=O)(=O)O)c(N)c4c3O)c(OC)c2)ccc1N=Nc1ccc2c(S(=O)(=O)O)cc(S(=O)(=O)O)c(N)c2c1O | – | inactive
N[C@]1(C(=O)O)CCc2cc(C(=O)O)ccc21 | – | inactive
COc1cccc(NC(=O)/C=C\c2ccc(Cl)cc2)c1 | 5.08% (inactive) | –
